Shown are actives, neighbours in structure and some others; about 3.9% of the full set was active somewhere.
Bead autofluor: compound fluorescence in toxin protease inhibitor counterscreen; compound autofluorescence counterscreen, microsphere flow cytometry; active compounds read high; fluorescence intensity (concentration not given with the values); 360,000 tested, 3.1% active; in the data active = fluorescence intensity above about 16000; inconclusive = no clear call, values can overlap the other calls
Anthrax LF inh2: blocks Bacillus anthracis lethal factor protease. P15917. inhibition, % at 10 µM. AID 588501. multiplex microsphere protease cleavage assay, LF. 360,000 tested, 0.12% active; also: plate controls were buffer without enzyme for full effect and enzyme alone for no effect
BoNT A protease: blocks Botulinum neurotoxin A light chain protease; AID 588499; inhibition, % at 10 µM; multiplex microsphere protease substrate cleavage, flow cytometry; 360,000 tested, 0.17% active; also: plate controls were buffer without enzyme for full effect and enzyme alone for no effect
3CLpro inhibitor: SARS-CoV 3CLpro protease inhibition; inhibition, % at 6 µM; P0C6X7; recombinant SARS-CoV 3CLpro, quenched FRET peptide cleavage; 290,000 tested, 0.14% active; AID 1706; in the data active = inhibition above about 12%
CCHF vOTU inh: blocks the CCHF virus ovarian tumor domain protease. inhibition, % at 11.5 µM. CCHFV vOTU protease, Pep-AMC fluorescence. 370,000 tested, 0.55% active. AID 651958; in the data active = inhibition above about 30%; also: 0% = vehicle wells with enzyme and 100% = no enzyme wells
BoNT-F LC inh: blocks Botulinum neurotoxin F light chain protease; Multiplex microsphere protease cleavage assay, flow cytometry; inhibition, % at 10 µM; 360,000 tested, 0.22% active; in the data active = inhibition above about 35%, passing the limit was not always enough; inconclusive = no clear call, values can overlap the other calls; also: plate controls were buffer without enzyme for full effect and enzyme alone for no effect
* hit, by the source's call; ? = inconclusive; . = no result given. Rule as the data show it, unless noted: active = inhibition above about 30%; inconclusive = no clear call, values can overlap the other calls; inactive = below that.

SMILES	Bead autofluor	Anthrax LF inh2	BoNT A protease	3CLpro inhibitor	CCHF vOTU inh	BoNT-F LC inh
O=C(CSc1nnc(CNc2ccc(Cl)cc2)o1)Nc1nc2ccccc2s1	25121*	-2	?	2	-2	-7
O=C(O)c1ccccc1S(=O)CCO (stereo not given)	22978*	2	0	-1	2	2
CCN(CC)S(=O)(=O)c1ccc(N2CCCCC2)c(NC(=O)/C=C/c2ccc(OC)c(OC)c2)c1	2267	0	4	-2	-2	34
O=C(Cc1cccs1)N1CCC(c2nc3c(nnn3Cc3ccccc3)c(=O)[nH]2)CC1	20008*	0	-1	-1	-3	-4
COc1ccc2nc(NC(=S)N(C)C)sc2c1	23623*	-1	-3	6	22	-4
O=C(CC1C(=O)NCCN1Cc1c(F)cccc1Cl)NC1CCCC1 (stereo not given)	4723	1	-1	1	-4	-3
O=C(NCc1csc(-c2cccs2)n1)Nc1cccc(Cl)c1	3818	-18	2	8	-5	?
O=C1OCc2ccc(NC(=O)C3CC3)cc21	3200	-4	0	-5	-14	-1
O=C1c2ccccc2S(=O)(=O)N1CC(O)Cn1ccc2ccccc21 (stereo not given)	22501*	29	156*	1	3	25
Cc1ccc([N+](=O)[O-])cc1-c1[nH]c(-c2ccc(O)c(O)c2)nc1-c1ccccc1	16205*	-9	0	4	2	-6
C[C@@H]1C[C@H]2O[C@@H]2/C=C\C=C\C(=O)Cc2cc(O)cc(O)c2C(=O)O1	.	.	.	.	-7	.
COc1cc2ccccc2cc1C(=O)Nc1ccc(C)cc1	4265	-8	-4	-2	6	-29
Cc1oc2ccc(O)c(CN3CCOCC3)c2c1C(=O)c1ccc(Cl)cc1	23586*	-1	-1	-3	-4	-4
CCN(CC)S(=O)(=O)c1ccc(OC)c(NC(=O)/C=C/c2ccco2)c1	5086	-4	4	-4	4	35*
CC(=O)N1C(=O)NC(c2ccccc2)=C([N+](=O)[O-])C1c1ccccc1 (stereo not given)	3574	33*	0	2	3	-17
Clc1ccc(OCc2nnc(-c3ccccc3Br)o2)cc1	16365*	-6	0	-2	10	0
Cc1ccc(-n2c(SCC(N)=O)nnc2-c2ccc(S(=O)(=O)N3CCCCC3)cc2)c(C)c1	16453*	-1	1	-1	-1	0
CN(C)CC1(c2ccccc2)CCCC1	17486*	-1	-2	0	-1	-4
COc1ccc(OC)c(-c2cc(C(=O)Nc3c(C)nn(Cc4ccccc4)c3C)no2)c1	11097	-2	-1	2	7	-4
COCCOC(=O)c1c(NC(=O)CN2CCOCC2)sc(C(N)=O)c1C	3101	1	1	-4	5	-4
c1coc(-c2nc3nc4ccccc4nc3n2CC2CCCO2)c1 (stereo not given)	22833*	4	3	-3	-220	1
CC1(O)CC(C)(C)C(C#N)C(=O)N1 (stereo not given)	3883	2	0	.	-5	4
Cn1c(=O)c(-c2ccccc2)nc2ccccc21	20471*	2	-1	-1	-49	-3
Clc1ccc(-n2nnnc2-c2ccccc2)cc1	17854*	2	?	1	7	-8
Cc1nnc(SCc2ccccc2F)n1NCc1cccs1	22098*	2	4	-5	-8	1
SMILES	Bead autofluor	Anthrax LF inh2	BoNT A protease	3CLpro inhibitor	CCHF vOTU inh	BoNT-F LC inh
O=c1c2c3c(sc2nc2n1CCCC2)CCCC3	3157	1	0	-2	1	-3
CC1CCCCC1NC(=O)CCNS(=O)(=O)c1ccc(Cl)cc1 (stereo not given)	5010	3	1	5	-2	3
Clc1ccc(OCc2nn3c(C4CCCCC4)nnc3s2)c(Cl)c1	22251*	-1	-3	2	1	-4
O=C(NCc1ccc(Cl)cc1)C1CCC(=O)N(C2CC2)C1 (stereo not given)	6387	-5	-3	-1	8	-6
CCCNc1c(NC(=O)COc2ccc(Cl)cc2)c(=O)oc2ccccc12	5273	-1	0	-1	-1	1
O=C(NCc1ccc2c(c1)OCO2)c1ccc2c(c1)OCO2	4997	-2	-1	2	5	-1
Cc1cc(C)c(OCC(=O)OCC(=O)N(C)C2CCS(=O)(=O)C2)c(C)c1 (stereo not given)	6351	10	-2	.	-9	3
CCN(CCNC(=O)C1CCN(Cc2nc(-c3ccc(Cl)cc3)oc2C)CC1)c1ccccc1	22915*	-4	-5	-6	-3	-9
Cc1ccc(N2C(=O)C(c3c(C)[nH]n(-c4ccccc4)c3=O)(C(F)(F)F)C3=C2CC(C)(C)CC3=O)cc1 (stereo not given)	2423	4	0	5	-2	-1
COC(=O)CSC(C(=O)Nc1ccc(C)c(C)c1)c1ccccc1 (stereo not given)	22778*	-1	0	9	4	0
Cn1c(SCCc2ccccc2)nnc1-c1ccco1	.	.	.	.	9	.
COC(=O)C1=C(C)N=c2s/c(=C/c3ccoc3)c(=O)n2C1c1ccccc1 (stereo not given)	21630*	0	4	-2	.	5
Cn1cccc1Cc1nnc(SCC(=O)Nc2nccs2)n1CCc1ccccc1	5881	-8	-1	4	8	3
Cc1cc2cc(CNC(=O)c3ccc4c(c3)OCO4)ccc2[nH]1	2941	-41	67*	2	-15	-85
CCc1[nH]nc(C(=O)N2CCCC(Nc3cccc(F)c3)C2)c1C (stereo not given)	4149	-3	0	8	10	-1
O=C(NCc1ccco1)c1sc(=S)n2c1[nH]c(=O)c1ccccc12	22207*	0	?	2	4	3
C/C(=N\NC(=O)c1ccccc1O)c1c(O)cc(C)oc1=O	17536*	3	11	1	-6	17
O=C(CN1C(=O)/C(=C\c2ccco2)SC1=S)Nc1ccc(O)cc1C(=O)O	5541	1	-1	1	31*	1
O=C1CCCN1S(=O)(=O)c1ccc(F)cc1	4262	-4	2	-3	3	?
Cc1ccccc1-n1c(O)c(/C=C2/C(c3ccccc3)=Nc3ccccc32)c(=O)[nH]c1=O	1715	17	47*	-3	-5	-2
CCCCCNC(=O)CCCCn1c(=O)[nH]c2cc(OCC)c(OCC)cc2c1=O	4282	1	-1	-6	-12	-8
CC(C)CNC(=O)OCc1cn(Cc2cc(F)ccc2F)nn1	.	.	.	.	-7	.
O=C(Nc1ccc2c(c1)OCO2)c1cccc(S(=O)(=O)N2CCCC2)c1	21861*	-7	2	-1	25	0
COCCNc1c2c(nc3c(-c4ccccc4)c(C)nn13)CCCC2	23437*	-2	-2	0	2	-2

High-throughput results (PubChem)
